In PubChem BioAssay (NCATS):

Experiments:
[1] = qHTS profiling of the MIPE4 collection as inhibitors of Plasmodium falciparum (3D7) proliferation (AID 743344);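 further: scaled between DMSO vehicle wells and 0.29 µM artemisinin as full inhibition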; conditions: P. falciparum 3D7 in erythrocytes, SYBR Green DNA fluorescence, 72 h; at 28.5 µM unless noted
In short: (§1)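 Parasite DNA was quantified by SYBR Green I fluorescence (ex 485, em 535 nm) after overnight lysis in saponin/Triton buffer at room temperature. Cultures at 0.3% parasitemia and 2.5% hematocrit were first exposed to compound for 72 h at 37 C; signals were normalised to artemisinin (0.29 uM) and vehicle wells.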

[2] = qHTS profiling of the MIPE4 collection as inhibitors of Plasmodium falciparum (DD2) proliferation (AID 743345); conditions: P. falciparum Dd2 in erythrocytes, SYBR Green DNA, 72 h; at 28.5 µM unless noted
In short: as §1

Compound | parasite growth, % of DMSO control [1] [%] | parasite growth remaining, % of DMSO control (lower = more inhibition) [2] [%]
CC1(C)CCC(CN2CCN(c3ccc(C(=O)NS(=O)(=O)c4ccc(NCC5CCOCC5)c([N+](=O)[O-])c4)c(Oc4cnc5[nH]ccc5c4)c3)CC2)=C(c2ccc(Cl)cc2)C1 | 18.2 | 76.7
CC1(C)CCC[C@@]2(C)[C@@H]1CC[C@@]1(C)OC(=O)C[C@H]21 | 81.6 | 136
NC(=O)c1cccc2[nH]c(-c3ccc([C@H]4CCCN4)cc3F)nc12 | 5.38 | –
NC(=O)c1ccc2nc(-c3ccc(Oc4ccc(Cl)cc4)cc3)[nH]c2c1 | 48.1 | 76.9
CCC(=O)NC[C@H](Cc1ccc(OCCc2nc(-c3ccccc3)oc2C)cc1)NC(C)=CC(=O)c1ccc(C(F)(F)F)cc1 | 6.82 | 7.84
Cc1ccc(C(C)(O)c2nc3ccccc3s2)c(C)c1 (stereo not drawn) | 61.8 | 90.2
CC1(C)Cc2c(sc(NC(=S)NC(=O)c3ccccc3)c2C(=O)O)CO1 | 90.4 | 100
COc1ccc(-c2coc3cc(O)ccc3c2=O)cc1 | 65.1 | 8.21
Cc1c(O)cccc1C(=O)N[C@@H](CSc1ccccc1)[C@H](O)CN1C[C@H]2CCCC[C@@H]2C[C@@H]1C(=O)NC(C)(C)C | 10.1 | 36
COC[C@@H](c1ccc(C(F)(F)F)cc1)N1CCN(C2(C)CCN(C(=O)c3c(C)ncnc3C)CC2)C[C@H]1C | 31.8 | 84.7
CCCCCNC(=O)N1CCC(CN(Cc2ccc(Cl)cc2)Cc2ccc([N+](=O)[O-])s2)C1 (stereo not drawn) | 60.8 | 25.2
CC(C)C(=O)Oc1ccc(CO)cc1[C@H](CCN(C(C)C)C(C)C)c1ccccc1 | 37.9 | 40.7
CC(C)OC(=O)CCCC=CC[C@@H]1[C@H](C=C[C@@H](O)COc2cccc(C(F)(F)F)c2)[C@H](O)C[C@@H]1O | 23.8 | –
C[C@]12CCC3c4ccc(O)cc4CCC3C1CCC2=O (stereo partly drawn) | 51.9 | –
CON=C(C(=O)N[C@@H]1C(=O)N2C(C(=O)OCOC(=O)C(C)(C)C)=C(C=Cc3scnc3C)CS[C@H]12)c1csc(N)n1 | 60.4 | 96
CCNc1cc(NC2CCC(O)CC2)nc(Nc2ccc3c(ccn3Cc3ccccc3)c2)n1 (stereo not drawn) | 4.9 | 6.69
Nc1ncnc2c1ncn2[C@@H]1O[C@H](CO)C[C@@H]1O | 43.4 | –
NC(=O)c1cccc(-c2cc(Nc3ccc(OC(F)(F)F)cc3)ncn2)c1 | 12.3 | 63.7
O=C1NC(=O)C(=Cc2cccc(C(F)(F)F)c2)S1 | 88.5 | 93.5
C[C@H](NC(=O)c1sccc1OCc1ccc(Cl)cc1)c1ccccc1 | 13.9 | 14.8
C=C1C(=O)OC(CCCCCCCC)C1C(=O)O (stereo not drawn) | 50.6 | 76.2
Nc1ncnc2c1ncn2[C@@H]1O[C@@H](CO)[C@H](O)[C@H]1O | 103 | 84.1
CO[C@H]1C[C@@H]2CC[C@@H](C)[C@@](O)(O2)C(=O)C(=O)N2CCCC[C@@H]2C(=O)O[C@H]([C@H](C)C[C@@H]2CC[C@H](OP(C)(C)=O)[C@H](OC)C2)CC(=O)[C@H](C)C=C(C)[C@@H](O)[C@@H](OC)C(=O)[C@H](C)C[C@H](C)C=CC=CC=C1C | 4.92 | 6.6
O=C(O)[C@H]1O[C@H](Oc2cc3oc(-c4ccccc4)cc(=O)c3c(O)c2O)[C@H](O)[C@@H](O)[C@H]1O | 69.9 | 89

Compound | parasite growth, % of DMSO control [1] [%] | parasite growth remaining, % of DMSO control (lower = more inhibition) [2] [%]
CO[C@H]1C[C@@H]2CC[C@@H](C)[C@@](O)(O2)C(=O)C(=O)N2CCCC[C@@H]2C(=O)O[C@H]([C@H](C)C[C@@H]2CC[C@H](OC(=O)C(C)(CO)CO)[C@H](OC)C2)CC(=O)[C@H](C)C=C(C)[C@@H](O)[C@@H](OC)C(=O)[C@H](C)C[C@H](C)C=CC=CC=C1C | 5.79 | 6.2
Cc1[nH]c(C=C2C(=O)Nc3ccc(S(=O)(=O)Cc4c(Cl)cccc4Cl)cc32)c(C)c1C(=O)N1CCC[C@H]1CN1CCCC1 | 6.34 | 8.07
Cc1ccc([C@@H]2O[C@H](CO)[C@@H](O)[C@H](O)[C@@H]2O)cc1Cc1ccc(-c2ccc(F)cc2)s1 | 134 | 118
NC(=O)c1cnc(-c2ccc(C3(N)CCC3)cc2)c(-c2ccccc2)c1 | 55.3 | 65.3
COc1cc2c(cc1OC)CN(CCc1ccc(NC(=O)c3cc(OC)c(OC)cc3NC(=O)c3cnc4ccccc4c3)cc1)CC2 | 39.1 | 83.6
O=c1ccn([C@@H]2O[C@H](CO)[C@H](O)[C@H]2O)c(=O)[nH]1 | 92.2 | 90.5
C=C1C(=O)OC2C=C(C)CCC=C(C)CCC12 (stereo not drawn) | 238 | 104
O=C1NC(=O)C(=Cc2ccc(-c3ccc(F)cc3)o2)S1 | 75.2 | 93.7
CC(C)n1cnc2c(NCCCCCCNC(=O)OC(C)(C)C)nc(NCCO)nc21 | 20.1 | 60.6
COc1ccc2cccc(CCNC(C)=O)c2c1 | 56.4 | 101
O=C(O)C(O)Cc1ccc(O)c(O)c1 (stereo not drawn) | 102 | 79.5
OC[C@H]1O[C@@H](Oc2cc(O)cc(C=Cc3ccc(O)cc3)c2)[C@H](O)[C@@H](O)[C@H]1O | 82.6 | 120
CNC(=O)c1ccc2cc(C3(O)CCn4cncc43)ccc2c1 (stereo not drawn) | 84.5 | 86.6
NC(=O)[C@@H](CCC(F)(F)F)N(Cc1ccc(-c2ncon2)cc1F)S(=O)(=O)c1ccc(Cl)cc1 | 50.8 | 88.9
Nc1nc(F)nc2c1ncn2[C@@H]1O[C@H](COP(=O)(O)O)[C@@H](O)[C@H]1O | 27.2 | 19.9
CN(C)Cc1cccc(N=C(c2ccccc2)c2c(O)[nH]c3cc(C(=O)N(C)C)ccc23)c1 | 16.4 | 30.5
CC(=O)O[C@]1(C(C)=O)CC[C@@H]2[C@@H]3C[C@H](C)C4=CC(=O)CC[C@]4(C)[C@H]3CC[C@@]21C | 24.9 | 89
O=C1c2ccccc2-[n+]2ccc3c([nH]c4ccccc43)c21 | 16.3 | 7.19
O=c1cc(-c2ccccc2)oc2cc(O)c(O)c(O)c12 | 7.41 | 24.2
COc1ccc(-c2cc(=O)c3c(O)cc(O)cc3o2)cc1O | 30.9 | 44.4
C=C1C(=O)[C@@]23C(CC[C@@H]1[C@H]2O)[C@@]12CO[C@]3(O)[C@@H](O)[C@@H]1C(C)(C)CC[C@@H]2O (stereo partly drawn) | 33.5 | 75.5
Cc1nnc(C(C)C)n1C1C[C@H]2CC[C@@H](C1)N2CC[C@H](NC(=O)C1CCC(F)(F)CC1)c1ccccc1 (stereo partly drawn) | 69.7 | 100
CC1CCC(C(=O)N(c2cc(C#CC(C)(C)C)sc2C(=O)O)C2CCC(O)CC2)CC1 (stereo not drawn) | 4.72 | 54.5
O=C(Nc1cccc(Br)c1)c1cccc(S(=O)(=O)N2CCCCCC2)c1 | 55.6 | 51.8

Compound | parasite growth, % of DMSO control [1] [%] | parasite growth remaining, % of DMSO control (lower = more inhibition) [2] [%]
CC[C@H]1OC(=O)[C@H](C)C(=O)[C@H](C)[C@@H](O[C@H]2O[C@H](C)C[C@H](N(C)C)[C@@H]2O)[C@](C)(OC)C[C@@H](C)C(=O)[C@H](C)[C@H]2N(CCCCn3cnc(-c4cccnc4)c3)C(=O)O[C@]12C | 5.78 | 14.5
COCCOC(=O)C1=C(C)NC2=C(C(=O)CC(c3ccccc3OC)C2)C1c1cccc(O)c1 (stereo not drawn) | 11.6 | 9.83
N#C[C@H]1C[C@H]2C[C@@H]2N1C(=O)[C@@H](N)C12CC3CC(CC(O)(C3)C1)C2 | 97.9 | 103
Cc1ccc(Nc2cc(-c3cccc(N4C(=O)c5ccccc5C4=O)c3)ncn2)cc1NS(C)(=O)=O | 76.1 | 83.3
c1cc(-c2sc(-c3ccncc3)c(-c3ccncc3)c2-c2ccncc2)ccn1 | 8.84 | 81.7
Nc1ncnc2ccccc12 | 84.9 | 98.4
NC1=N[C@@]2(c3cc(NC(=O)c4ccc(F)cn4)ccc3F)COC[C@@H]2CS1 | 23.2 | 20.8
C[C@]12CC[C@@H]3c4ccc(O)cc4CC[C@H]3[C@H]1C[C@@H](O)[C@H]2O | 87 | 91.2
CCOC(=O)C1=C(N)Oc2ccc(Br)cc2C1C(C#N)C(=O)OCC (stereo not drawn) | 91.3 | 95.8
CC(C)n1nc(-c2ccc3oc(N)nc3c2)c2c(N)ncnc21 | 5.01 | 9.14
NC1CCC(Nc2nc(Nc3ccc(C(=O)N4CCCCC4)cc3)c3ncn(-c4cccc(F)c4)c3n2)CC1 (stereo not drawn) | 113 | 89.1
CO[C@H]1C(=O)[C@]2(C)[C@@H](OC)C[C@H]3OC[C@@]3(OC(C)=O)[C@H]2[C@H](OC(=O)c2ccccc2)[C@]2(O)C[C@H](OC(=O)[C@H](O)[C@@H](NC(=O)OC(C)(C)C)c3ccccc3)C(C)=C1C2(C)C | 4.99 | 13.7
COc1cccc([C@@H](C)NCCCc2ccccc2Cl)c1 | 6.27 | 78.7
C[C@]12CC[C@@H]3c4ccc(O)cc4C[C@@H](CCCCCCCCCS(=O)CCCC(F)(F)C(F)(F)F)[C@H]3[C@H]1CC[C@H]2O (stereo partly drawn) | 5.44 | 8.45
CC[C@]1(O)C[C@@H]2CN(CCc3c([nH]c4ccccc34)[C@@](C(=O)OC)(c3cc4c(cc3OC)N(C=O)[C@@H]3C45CCN4CC=C[C@](CC)([C@H]45)[C@@H](OC(C)=O)[C@]3(O)C(=O)OC)C2)C1 (stereo partly drawn) | 5.87 | 10.2
Oc1ccc(C2=Cc3ccc(O)cc3OC2)cc1 | 19.6 | 34.7
N[C@@]1(C(=O)O)CS(=O)(=O)[C@H]2[C@H](C(=O)O)[C@H]21 | 57.1 | 88.4
O=C(CCN1CCN(C(=O)OCc2cc(Cl)cc(Cl)c2)CC1)c1ccc2[nH]c(=O)oc2c1 | 101 | 103
CCc1ccc(C=C2SC(=S)NC2=O)cc1 | 77.1 | 93.8
O=C(Nc1c(Cl)cncc1Cl)c1ccc(OC(F)F)c(OCC2CC2)c1 | 109 | 100
C[N+](C)(C)CC(=O)O | 86.7 | 96.1
O=C(Nc1ccccc1Br)N[C@@H]1CCN(c2ccc(C(F)(F)F)cn2)C1 | 73.6 | 96.2
Cc1cc(OCCCc2c(C(=O)O)n(Cc3cccnc3)c3c(-c4c(COc5ccc(N6CCN([S+](C)(=O)[O-])CC6)cc5)nn(C)c4C)cccc23)cc(C)c1Cl | 6.87 | 8.65
